# Results as given in article PMC7862700, “An all-to-all approach to the identification of sequence-specific readers for epigenetic DNA modifications on cytosine”.
# Tests used:
# Assay in all cases: DAPPL (digital affinity profiling via proximity ligation, sequencing); 10 mM Tris-HCl pH 7.5, 50 mM NaCl, 1 mM DTT, 4% glycerol, room temperature, 30 min; GST-TFs on glutathione beads, 16-mer random dsDNA library, 0.1% formaldehyde crosslink after washing; high values mean tight binding
# Details in all cases: protein: recombinant; tags: N-terminal GST; dsDNA, one strand shown
# [1] = biological target: T1, FLI1 (Homo sapiens, UniProt Q01543 1-452)
# T1 sequence: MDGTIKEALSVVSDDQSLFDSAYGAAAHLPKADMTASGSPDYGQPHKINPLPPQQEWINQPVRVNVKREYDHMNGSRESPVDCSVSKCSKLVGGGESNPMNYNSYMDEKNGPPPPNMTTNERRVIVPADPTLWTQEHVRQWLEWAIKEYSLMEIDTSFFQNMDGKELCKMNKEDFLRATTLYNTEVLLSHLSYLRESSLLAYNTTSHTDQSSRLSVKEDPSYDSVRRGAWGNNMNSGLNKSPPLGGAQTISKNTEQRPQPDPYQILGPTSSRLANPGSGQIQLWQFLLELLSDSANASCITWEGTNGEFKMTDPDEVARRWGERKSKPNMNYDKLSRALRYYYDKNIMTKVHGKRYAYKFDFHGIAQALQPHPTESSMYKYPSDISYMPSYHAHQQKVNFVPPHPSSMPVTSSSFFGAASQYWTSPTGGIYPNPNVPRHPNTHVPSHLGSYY
# Method in brief: (§1)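 After expression in yeast as GST fusions, human transcription factors were bound to glutathione beads, DNA-barcoded and mixed with a tag-only sample. The pools were incubated with 200 nmole of a 16-mer random double-stranded DNA library in Tris/NaCl/DTT/glycerol buffer (30 min, room temperature), washed and crosslinked with 0.1% formaldehyde. Proximity ligation with BsaI/T4 ligase ran for 1 h at 37 °C, before PCR amplification and sequencing on an Illumina NextSeq500. Binding signal is a hexamer's read frequency for a factor divided by its frequency for the tag-only sample.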
# [2] = biological target: T2, ELK1 (Homo sapiens, UniProt P19419 1-428)
# T2 sequence: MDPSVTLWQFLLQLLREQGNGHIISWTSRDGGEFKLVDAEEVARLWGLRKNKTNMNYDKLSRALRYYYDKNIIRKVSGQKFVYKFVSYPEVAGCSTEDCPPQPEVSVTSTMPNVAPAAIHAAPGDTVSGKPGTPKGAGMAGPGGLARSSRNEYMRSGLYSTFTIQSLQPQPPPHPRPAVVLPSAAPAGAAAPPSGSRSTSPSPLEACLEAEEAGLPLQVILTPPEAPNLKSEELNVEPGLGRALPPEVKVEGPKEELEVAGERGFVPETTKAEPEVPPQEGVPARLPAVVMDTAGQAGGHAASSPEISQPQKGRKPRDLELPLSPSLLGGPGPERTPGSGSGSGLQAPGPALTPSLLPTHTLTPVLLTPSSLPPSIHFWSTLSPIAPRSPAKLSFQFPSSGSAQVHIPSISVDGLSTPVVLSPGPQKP
# Method in brief: as §1
# [3] = biological target: T3, GABPA (Homo sapiens, UniProt Q06546 1-454)
# T3 sequence: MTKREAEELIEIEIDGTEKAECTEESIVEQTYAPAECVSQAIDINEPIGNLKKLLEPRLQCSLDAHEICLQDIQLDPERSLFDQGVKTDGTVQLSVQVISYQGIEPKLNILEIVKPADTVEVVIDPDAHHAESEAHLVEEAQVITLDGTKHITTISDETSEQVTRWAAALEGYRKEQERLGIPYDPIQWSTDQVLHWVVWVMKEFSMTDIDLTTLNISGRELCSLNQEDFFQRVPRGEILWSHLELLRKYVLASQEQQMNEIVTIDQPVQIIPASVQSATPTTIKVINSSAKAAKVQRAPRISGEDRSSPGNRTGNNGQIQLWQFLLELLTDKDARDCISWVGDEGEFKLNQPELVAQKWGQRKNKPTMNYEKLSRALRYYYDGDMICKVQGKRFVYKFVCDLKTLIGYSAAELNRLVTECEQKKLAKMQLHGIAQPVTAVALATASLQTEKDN
# Method in brief: as §1
# [4] = biological target: T4, ERG (Homo sapiens, UniProt P11308 1-479)
# T4 sequence: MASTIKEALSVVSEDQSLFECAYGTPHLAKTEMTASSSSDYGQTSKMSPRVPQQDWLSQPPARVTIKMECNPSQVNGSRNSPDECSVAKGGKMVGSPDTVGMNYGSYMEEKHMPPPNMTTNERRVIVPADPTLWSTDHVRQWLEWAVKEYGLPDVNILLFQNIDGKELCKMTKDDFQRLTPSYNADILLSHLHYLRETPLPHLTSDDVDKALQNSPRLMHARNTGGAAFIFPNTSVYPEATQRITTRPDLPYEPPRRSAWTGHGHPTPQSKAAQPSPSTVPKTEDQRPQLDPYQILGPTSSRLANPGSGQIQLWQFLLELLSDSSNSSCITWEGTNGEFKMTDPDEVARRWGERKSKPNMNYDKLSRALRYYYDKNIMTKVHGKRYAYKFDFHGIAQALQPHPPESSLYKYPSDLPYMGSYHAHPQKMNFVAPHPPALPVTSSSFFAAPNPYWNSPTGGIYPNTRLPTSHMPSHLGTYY
# Method in brief: as §1
# [5] = biological target: ELF1 (Homo sapiens, UniProt P32519 1-619)
# Sequence of ELF1 (P32519 whole entry): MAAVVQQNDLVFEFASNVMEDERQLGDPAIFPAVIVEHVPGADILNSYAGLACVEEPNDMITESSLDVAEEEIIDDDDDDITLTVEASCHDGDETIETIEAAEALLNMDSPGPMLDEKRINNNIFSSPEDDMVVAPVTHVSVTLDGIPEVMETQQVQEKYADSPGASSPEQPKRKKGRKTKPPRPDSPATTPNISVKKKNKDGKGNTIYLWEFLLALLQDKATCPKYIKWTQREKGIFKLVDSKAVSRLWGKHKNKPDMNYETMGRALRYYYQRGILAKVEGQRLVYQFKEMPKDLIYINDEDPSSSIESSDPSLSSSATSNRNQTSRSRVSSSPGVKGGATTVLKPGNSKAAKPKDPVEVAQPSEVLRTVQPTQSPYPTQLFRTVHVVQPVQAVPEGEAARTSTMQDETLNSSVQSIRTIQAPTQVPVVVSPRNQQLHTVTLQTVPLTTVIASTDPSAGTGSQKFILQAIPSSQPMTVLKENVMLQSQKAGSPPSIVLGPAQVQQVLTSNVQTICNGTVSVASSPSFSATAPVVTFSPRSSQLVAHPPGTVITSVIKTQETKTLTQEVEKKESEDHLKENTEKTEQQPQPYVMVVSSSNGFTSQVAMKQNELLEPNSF
# Method in brief: as §1
# [6] = biological target: T5, EHF (Homo sapiens, UniProt Q9NZC4 1-300)
# T5 sequence: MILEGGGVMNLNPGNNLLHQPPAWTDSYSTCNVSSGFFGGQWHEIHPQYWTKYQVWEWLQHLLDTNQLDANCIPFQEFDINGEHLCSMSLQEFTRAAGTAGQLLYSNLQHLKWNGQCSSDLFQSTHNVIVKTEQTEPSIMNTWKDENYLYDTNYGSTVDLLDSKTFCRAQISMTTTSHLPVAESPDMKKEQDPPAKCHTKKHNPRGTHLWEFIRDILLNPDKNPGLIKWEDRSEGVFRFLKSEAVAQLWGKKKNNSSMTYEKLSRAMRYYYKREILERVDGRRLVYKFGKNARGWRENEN
# Method in brief: as §1
# [7] = biological target: SPI1 (Homo sapiens, UniProt P17947 1-270)
# Method in brief: as §1
# [8] = biological target: SPIB (Homo sapiens, UniProt Q01892 1-262)
# Sequence of SPIB (Q01892 whole entry): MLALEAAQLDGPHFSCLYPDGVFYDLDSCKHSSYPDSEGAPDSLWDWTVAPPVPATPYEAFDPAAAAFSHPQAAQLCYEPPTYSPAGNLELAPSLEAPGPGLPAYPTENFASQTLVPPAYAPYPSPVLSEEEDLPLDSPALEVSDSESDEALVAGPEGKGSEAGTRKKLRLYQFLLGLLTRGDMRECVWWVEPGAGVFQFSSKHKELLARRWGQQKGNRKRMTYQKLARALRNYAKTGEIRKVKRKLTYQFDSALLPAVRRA
# Method in brief: as §1
# [9] = biological target: T6, ELK3 (Homo sapiens, UniProt P41970 1-407)
# T6 sequence: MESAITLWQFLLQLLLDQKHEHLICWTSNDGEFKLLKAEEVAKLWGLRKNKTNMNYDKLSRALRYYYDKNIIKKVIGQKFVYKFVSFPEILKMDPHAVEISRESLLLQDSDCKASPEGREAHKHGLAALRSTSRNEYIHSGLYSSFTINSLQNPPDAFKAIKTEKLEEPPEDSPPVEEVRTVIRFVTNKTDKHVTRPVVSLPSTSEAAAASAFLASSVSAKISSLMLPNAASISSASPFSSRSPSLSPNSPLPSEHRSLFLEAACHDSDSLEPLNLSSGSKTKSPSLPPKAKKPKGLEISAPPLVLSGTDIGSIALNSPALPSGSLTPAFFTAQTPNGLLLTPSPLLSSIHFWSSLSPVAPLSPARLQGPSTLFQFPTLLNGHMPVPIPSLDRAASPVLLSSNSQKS
# Method in brief: as §1
sequence,measurement,setting,value
TTCTGT,binding signal,[1],"1.26 fold enrichment (6-mer frequency, TF over GST control)"
same,binding signal,[2],"1.3 fold enrichment (6-mer frequency, TF over GST control)"
same,binding signal,[3],"1.3 fold enrichment (6-mer frequency, TF over GST control)"
same,binding signal,[4],"1.27 fold enrichment (6-mer frequency, TF over GST control)"
same,binding signal,[5],"1.27 fold enrichment (6-mer frequency, TF over GST control)"
same,binding signal,[6],"1.25 fold enrichment (6-mer frequency, TF over GST control)"
same,binding signal,[7],"1.37 fold enrichment (6-mer frequency, TF over GST control)"
same,binding signal,[8],"1.22 fold enrichment (6-mer frequency, TF over GST control)"
same,binding signal,[9],"1.33 fold enrichment (6-mer frequency, TF over GST control)"
